Measurements from PubChem BioAssay AID588590 (National Center for Advancing Translational Sciences (NCATS), 2011).
The campaign covered roughly 390,000 compounds. About 4,000 (1%) were called active. Entries that show only a call come without a potency. Inconclusive results (about 7%) are left out. Calls come from the whole dose curve; as a rule, active = well fitted inhibition curve with a large enough effect; inconclusive = small, poorly fitted or top-dose-only effect, or another doubt; inactive = no such curve, though single readings can be large or run the other way. The full list was thinned out, with actives kept by preference.

Each compound was assayed against DNA polymerase iota (Homo sapiens) (UniProt Q9UNA4) (assay: qHTS for Inhibitors of Polymerase Iota). Details: Pol iota fluorescent replication assay, 10 min; series mostly up to 115 µM.
Method in brief: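 Fluorescent replication assay read twice, at 0 min and 10 min after adding 50 nM (final) substrate. Enzyme (10 nM) and compounds were first incubated 15 min at room temperature; enzyme-free buffer wells were negative controls.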
Potency is the fitted concentration of half-maximal effect.

Sequence of DNA polymerase iota (Homo sapiens) (Q9UNA4 whole entry, looked up): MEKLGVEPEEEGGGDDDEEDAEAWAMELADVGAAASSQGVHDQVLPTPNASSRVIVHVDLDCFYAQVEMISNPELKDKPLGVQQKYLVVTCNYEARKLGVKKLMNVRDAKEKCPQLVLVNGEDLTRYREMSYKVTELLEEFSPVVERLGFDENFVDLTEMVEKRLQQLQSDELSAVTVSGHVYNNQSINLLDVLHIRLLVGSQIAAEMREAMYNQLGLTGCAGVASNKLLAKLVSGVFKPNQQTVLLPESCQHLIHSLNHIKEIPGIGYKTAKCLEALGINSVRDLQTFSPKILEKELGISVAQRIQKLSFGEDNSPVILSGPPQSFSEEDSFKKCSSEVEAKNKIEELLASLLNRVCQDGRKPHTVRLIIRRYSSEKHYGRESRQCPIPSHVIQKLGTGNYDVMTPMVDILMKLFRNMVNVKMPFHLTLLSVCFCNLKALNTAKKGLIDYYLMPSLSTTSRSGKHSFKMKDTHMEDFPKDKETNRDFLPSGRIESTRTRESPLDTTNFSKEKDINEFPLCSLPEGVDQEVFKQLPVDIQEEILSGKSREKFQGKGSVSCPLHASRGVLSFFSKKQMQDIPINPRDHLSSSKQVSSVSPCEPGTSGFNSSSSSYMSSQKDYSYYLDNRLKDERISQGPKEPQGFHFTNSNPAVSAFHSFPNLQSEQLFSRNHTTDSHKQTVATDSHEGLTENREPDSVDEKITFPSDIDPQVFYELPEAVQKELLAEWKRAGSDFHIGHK

| Structure (SMILES) | Potency |
| --- | --- |
| CN(C)C1=C2C=CC=CC2/C(=C2/C=Cc3ccccc32)C=C1 (stereo unspecified) | inactive |
| CCOc1ccc(NC(=O)c2ccc(NC(=O)CN3C(=O)C(=O)N(CC(C)C)C3=O)cc2)cc1 | inactive |
| COc1ccc(C)cc1NC(=O)CCc1c(C)nn(-c2ccc(N3CCOCC3)nn2)c1C | inactive |
| Cc1ccccc1Nc1nn2c(=O)c3ccc(C(=O)NCCc4ccc(Cl)cc4)cc3nc2s1 | inactive |
| CCn1c(C(=O)Nc2cc(Cl)ccc2C)cc2sc(Cl)cc21 | inactive |
| Cc1cc(F)ccc1NS(=O)(=O)c1ccc(-n2cccn2)cc1 | inactive |
| Oc1ccccc1-c1nc2ccc(Cl)cn2c1Nc1ccc2c(c1)OCCO2 | inactive |
| Cc1ccc(-c2nn(-c3ccccc3)cc2/C=C/C(=O)Nc2cccc(S(N)(=O)=O)c2)cc1 | inactive |
| CCc1ccc(N2CC(C(=O)N3CCCCCC3)CC2=O)cc1 (stereo unspecified) | inactive |
| COc1cccc(C(=O)NC(=O)Nc2ccc(-c3cc(C(F)(F)F)nn3-c3ccccc3)cc2)c1 | inactive |
| COc1ccc(NS(=O)(=O)c2cc3c4c(c2)CC(=O)N4CCC3)cc1Cl | inactive |
| O=C(NCCc1ccccn1)c1ccc(COc2ccccc2)o1 | inactive |
| CCc1ccc(NC(=O)CN2C(=O)CCSc3ccc(S(=O)(=O)N4CCCC4)cc32)cc1 | inactive |
| COc1ccc(CNC(=O)CCC(=O)Nc2nnc(C(C)C)s2)cc1 | inactive |
| CCNC(=O)c1sccc1-n1cccc1 | inactive |
| Cc1ccc(Cl)cc1N1CCN(C(=O)C2CCC(CNS(=O)(=O)c3cccs3)CC2)CC1 (stereo unspecified) | inactive |

| Structure (SMILES) | Potency |
| --- | --- |
| O=C1CCCC(O)=C1N=Nc1ccc(S(=O)(=O)N2CCOCC2)cc1 | 35.5 µM (active) |
| CCc1cc(=O)oc2c(C)c(OCC(=O)NCCN3CCOCC3)ccc12 | 79.4 µM (active) |
| Cc1ccc(-c2nc(=N)sn2Cc2ccccc2)cc1 | inactive |
| CCOc1ccccc1NC(=O)Cn1nnc(C(=O)Nc2ccc(C)c(C)c2)c1N | inactive |
| CCc1cc2c(cc3c(=O)n(CC(=O)N4CCN(c5cc(Cl)ccc5C)CC4)nc(CC)n32)s1 | inactive |
| CCc1ccc(N2CC(C(=O)Nc3ccc(S(=O)(=O)Nc4nccs4)cc3)CC2=O)cc1 (stereo unspecified) | inactive |
| O=C(NCCS(=O)(=O)N1CCN(c2ccc(F)cc2)CC1)c1ccccc1Br | inactive |
| O=C(Nc1ccccc1)c1ccccc1OCc1ccccc1 | inactive |
| CCCC(=O)N1c2ccc(-c3csc(N)n3)cc2CC1C (stereo unspecified) | inactive |
| O=C(Nc1ccc(S(=O)(=O)Nc2nccs2)cc1)c1cc(-c2ccncc2)nc2ccccc12 | 11.2 µM (active) |
| COc1cc(C(CC(=O)NCCC(C)C)N2Cc3ccccc3C2=O)cc(OC)c1OC (stereo unspecified) | inactive |
| O=C(c1ccc2c(c1)N(Cc1ccccc1)C(=O)c1ccccc1S2(=O)=O)N1CCCC1 | inactive |
| Clc1ccccc1CSc1nnc(-c2ccco2)c(-c2ccco2)n1 | 14.1 µM (active) |
| Cc1ccnc(-n2sc3ccccc3c2=O)n1 | 25.1 µM (active) |
| Cc1ccc(C)c(Nc2nnc(-c3ccc(C)c(S(=O)(=O)N4CCCCC4)c3)c3ccccc23)c1 | 89.1 µM (active) |
| Cc1ccc(C(=O)N2CCc3cc(CNC(=O)c4ccc(Br)cc4)ccc32)cc1 | inactive |
